Bioassay records (PubChem BioAssay)
Shown are actives, neighbours in structure and some others; about 19% of the full set was active somewhere.
IL-1B inflam inh: inflammasome signaling inhibition, IL-1 beta readout. THP-1 LPS/ATP IL-1B secretion, AlphaLISA, 16 h; stronger effect = lower value. activity change, % at 57.5 µM. 4.7% of 360,000 active; in the data active = activity change below about -50%; inconclusive = mostly about -30% to -49%
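THP-1 cells pretreated 1 hr with compounds (up to 57.5 uM final), then stimulated with LPS (250 ng/mL final) plus ATP (1.25 mM final); secreted IL-1B measured by AlphaLISA after 16 hr, decreased signal indicating inhibition.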
DT40 TDP1 no CPT: qHTS for Inhibitors of human tyrosyl-DNA phosphodiesterase 1 (TDP1): qHTS in cells in absence of CPT. 15% of 420,000 active. DT40 Tdp1-/- hTDP1 cells, no CPT, ATP luminescence, 48 h. Potency, µM (titrated, usually from 46.2 µM), for the others: top-dose activity change, negative = growth inhibition, hits mostly inhibitors; note: potency is the fitted concentration of half-maximal effect; nearly all actives have a fitted effect of over 55% in size
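Chicken DT40 Tdp1-/- cells stably complemented with human TDP1 were seeded at 400 cells/well with DMSO in place of 20 nM camptothecin. After compound pinning, cells grew at least 48 hr at 37 °C; viability read by CellTiter-Glo luminescence.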
HT1080 IDH1KD tx: HT-1080 IDH1 knockdown cell toxicity (counter line); HT-1080 IDH1 knockdown viability, ATP luminescence, 48 h; Potency, µM (doses to about 46.1 µM), inactives show at the highest dose activity, negative = toxicity, actives largely listed as cytotoxic; 2% of 360,000 active; AID 686971;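 note: potency is the fitted concentration of half-maximal effect; 0% = DMSO wells and -100% = cell-free medium wells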
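Assay cells: HT-1080 with IDH1 knockdown, 750 per well, RPMI/5% FBS. Exposure: 48 h at 37 °C following 2 h pre-incubation. Read: CellTiter-Glo luminescence; fitted concentration-response, curve class assigned.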
TDP1 cell CPT: growth inhibition of DT40 Tdp1-/-;hTDP1 cells with camptothecin (screen for TDP1 inhibitors) | 12% of 420,000 active | AID 686979 | Potency, µM (top dose mostly 46.2 µM), for inactives: at the top dose activity change, negative = growth inhibition, usual class: inhibitors | chicken DT40 Tdp1-/-;hTDP1 cells + 20 nM CPT, ATP luminescence, 48 h; note: potency is the fitted concentration of half-maximal effect; nearly all actives have a fitted effect of over 55% in size
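Chicken DT40 Tdp1-/- cells stably complemented with human TDP1 were seeded at 400 cells/well in medium containing 20 nM camptothecin, exposed to pin-transferred compounds, and grown at 37 °C for at least 48 hr. Viability was read as ATP luminescence.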
HT1080-NT tox: kills 2HG-producing HT-1080-NT fibrosarcoma cells. HT-1080-NT fibrosarcoma viability, CellTiter-Glo ATP luminescence, 48 h. Potency, µM (series often up to 46.1 µM), without a hit: at the top dose activity, negative = less viability, usual class: cytotoxic. 1.6% of 360,000 active. AID 686970;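 note: NT is the 2HG producing partner of a matched IDH1 knockdown line; potency is the fitted concentration of half-maximal effect; 0% = DMSO-treated cells and -100% = media-only wells without cells; nearly all actives have a fitted effect of over 55% in size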
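HT-1080-NT fibrosarcoma cells (2HG-overproducing), 750 cells/well in RPMI with 5% FBS, dosed after 2 h and incubated 48 h at 37C. CellTiter-Glo luminescence normalized to DMSO and no-cell wells; concentration-response curves fitted and classed.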
The depositor's hits bear a star; u = inconclusive; x = no result shown; [ ] = another dose, or the depositor's remark. Unless noted, calls come from the whole dose curve; as a rule, active = well fitted curve in the direction sought with a large enough effect; inconclusive = small, poorly fitted or top-dose-only effect, or another doubt; inactive = no such curve, though single readings can be large; an effect the other way counts as inactive or inconclusive. Unless noted, % is set by controls: 0 for no effect and ±100 for the full control effect.

SMILES | IL-1B inflam inh | DT40 TDP1 no CPT | HT1080 IDH1KD tx | TDP1 cell CPT | HT1080-NT tox
COc1ccc(NC(=O)CCCS(=O)(=O)c2nc(-c3ccc(OC)c(OC)c3)cc(C(F)(F)F)n2)cc1OC | x | 1.6µM* | x | 1.6µM* | x
CCCOC1CCCN(C(=O)c2ccc(OC)c(OC3CCN(C(C)C)CC3)c2)C1 (stereo unspecified) | 1 | -13% | 0% | -1% | -4%
Cn1c(=O)cc(Nc2ccccc2)c2c(=O)n(-c3ccccc3)c(=O)n(-c3ccccc3)c21 | x | u | 9% | 0% | -10%
O=C(CSc1ncccn1)Nc1ccc(Cl)c(S(=O)(=O)N2CCOCC2)c1 | 5 | -22% | 9% | -5% | 10%
CCOC(=O)c1cccc(Nc2cc(C)nc(C)n2)c1 | x | 16µM* | x | u | x
COc1ccc(CN(C)C(=O)Cn2cnc3c(NCc4ccccc4)ncnc32)cc1OC | -1 | u | -2% | u | -1%
O=C(CCC(=O)N(CC(=O)NC1CCCCC1)Cc1cccs1)Nc1nccs1 | 2 | 1% | 10% | u | 19%
CC(c1ccco1)N(C(=O)COc1ccc(Cl)cc1Cl)c1ccccn1 (stereo unspecified) | u | 21µM* | -2%[9.24 µM] | u | u
Cc1sc2ncnc(N3CCC(C(=O)Nc4ccc(C#N)cc4)CC3)c2c1C | -2 | u | -1% | u | 0%
C[C@H](NC(=O)c1cc2c([nH]c3ccccc32)c(-c2ccccc2)n1)C(=O)O | 5 | u | -1% | u | -15%
CCOC(=O)c1cnc(SC)nc1Oc1cccc(NS(=O)(=O)c2ccc(Cl)cc2)c1 | 43 | u | 15% | u | 12%
CCOC(=O)c1[nH]c2c(c1-c1ccccc1)C(=O)CC(c1ccc(OC)c(OC)c1)C2 (stereo unspecified) | -17 | u | -10% | u | -8%
Cc1cc(C)c2c(N)c(C(=O)NCc3ccco3)sc2n1 | -61* | u | 20% | 0% | 20%
N/C(Cc1ccc(Cl)cc1)=N\OC(=O)Cc1ccc([N+](=O)[O-])cc1 | -103* | u | 5% | u | 6%
Cc1cccc(N2C(=O)N(Cc3cc(=O)n4ccccc4n3)c3ccccc3S2(=O)=O)c1 | x | 26µM* | x | u | x
O=C(Nc1cc(Cl)ncn1)c1ccccc1 | -63* | 14% | 1% | 18% | -1%
CCOC(=O)c1cnc(-c2ccccc2)nc1Oc1ccc(Cl)c(Cl)c1 | 14 | -4% | 9% | -4% | 8%
